# Compound activity (PubChem)
# a7 integrin act – integrin-mediated muscular dystrophy alleviation activation; alpha7betagal myoblasts, beta-gal FDG fluorescence, 48 h; Potency, µM (top dose mostly 38.3 µM), usual class: activators; 350,000 compounds, 0.064% hits; AID 624291; further: nearly all actives have a fitted effect of over 60% in size
#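 Alpha7betagal+/- myoblasts (passage 13) were plated 16-24 hr, then exposed to compounds (1:260 dilution of DMSO stock) for 48 hours at 37C. After MPER lysis, β-galactosidase reporter activity was read as FDG fluorescence (ex 480/em 540) after 30 minutes.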
# SW480 rerep – DNA re-replication induction in SW480 cells | SW480 DNA re-replication, Hoechst DNA content imaging, 48 h | Potency, µM (doses to about 46.1 µM), most hits filed as activators | 340,000 compounds, 1.8% hits | AID 624297; further: nearly all actives have a fitted effect of over 55% in size
#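 First, 250 cells per well were seeded. Next, compound or vehicle (23 nL) was pinned in, plates sat 48 hr at 37 C. Finally Hoechst was added for 40 min before fluorescence scanning.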
# MCF10A rerep – inducers of DNA re-replication in MCF 10A breast cells | MCF 10A DNA re-replication, Hoechst nuclear intensity, 48 h | Potency, µM (series often up to 46.1 µM), most hits filed as activators | 350,000 compounds, 2.9% hits; further: nearly all actives have a fitted effect of over 50% in size
# A-T KAP1 phos – potential ataxia-telangiectasia treatments restoring KAP-1 phosphorylation | 320,000 compounds, 0.19% hits | Potency, µM (doses to about 57.5 µM), most hits filed as activators | F2112 A-T fibroblasts, KAP-1 phosphorylation AlphaLISA; neocarzinostatin DNA damage 30 min before lysis; further: nearly all actives have a fitted effect of over 45% in size
#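 ATM-like activity read as KAP-1 phosphorylation via AlphaLISA donor/acceptor antibody pairs after lysis and 6 hr at 25C. Cells were ATM-null patient fibroblasts (F2112, hTERT), dosed 60 min, then exposed to the DSB inducer NCS for 30 min.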
# Mito fusion act – blocks mitochondrial division or promotes mitochondrial fusion | Potency, µM (series often up to 46.1 µM), usual class: activators | 320,000 compounds, 0.23% hits | S. cerevisiae fusion-defective mutant growth rescue, CellTiterGlo 48 h | AID 485298; further: nearly all actives have a fitted effect of over 45% in size
#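 Growth-rescue viability read-out: after 48 h at the non-permissive 37C in glycerol/ethanol YPEG, yeast mitochondrial fusion mutants are measured by CellTiterGlo luminescence; compounds (23 nl pinned per well) restoring growth score as division inhibitors or fusion activators.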
# A number is an active result; - = inactive; ? = inconclusive; . = no result shown; [ ] = remark or other dose. Rows were chosen to be rich in hits. Some 4.2% of all compounds tested hit in one or more screens of this group. The call rests on the fitted dose curve; in most records, active means well fitted activation curve with a large enough effect; inconclusive means small, poorly fitted or top-dose-only effect; inactive means no such curve, though single readings can be large or run the other way.
SMILES,a7 integrin act,SW480 rerep,MCF10A rerep,A-T KAP1 phos,Mito fusion act
CC(=O)CSc1nc(N)c(C#N)c(-c2cccs2)c1C#N,-,-,?,-,-
COc1ccc(NS(=O)(=O)c2cc(Br)cc3c2N(C(C)=O)CC3)cc1,-,6.51µM,18.4µM,-,-
CCN(CC)C(=O)c1[nH]cnc1C(=O)Nc1ccon1,-,-,?,-,-
CCNc1nc2c(c(=O)n(C)c(=O)n2C)n1CCCc1ccccc1,-,23µM,?,-,-
CC1(C)CC(=O)C2=C(C1)O[C@@]1(CCCCN3C(=O)c4ccccc4C3=O)Cc3cc(C#N)ccc3C2O1,.,.,.,-[11.5 µM],-[9.22 µM]
O=C(COC(=O)/C=C/c1cccc(F)c1)NCc1ccc2c(c1)OCO2,-,.,.,.,.
CCc1nc2ccc(C(=O)N3CCN(c4ccccc4)CC3)cc2nc1CC,-,-,-,-,-
COc1ccc(-c2csc(N(CC3CCCO3)C(=O)c3ccco3)n2)cc1 (stereo not given),-,?,16µM,-,-
c1ccc2c(c1)Sc1ccccc1N2CCN1CCCC1,.,-,-,.,.
N#C[C@H]1[C@H](c2ccccc2)[C@](C#N)(C(=O)c2ccccc2)[C@@H]2C=Cc3ccccc3N21,.,.,.,16µM,-
CN1C(=O)[C@H]2[C@@H](c3ccc(C(F)(F)F)cc3)N[C@]3(CCCN(Cc4ccc(Br)cc4)C3=O)[C@H]2C1=O,-,.,.,.,.
COc1cc(/C=N/NC(=O)c2sc3ccccc3c2Cl)ccc1OC(=O)c1ccc([N+](=O)[O-])cc1,-,-,-,-,-
Cc1cc2c(cc1S(=O)(=O)N1CCN(c3cccc(C(F)(F)F)c3)CC1)OCC(=O)N2,-,?,23.1µM,-,-
O=C(Nc1nc2ccccc2[nH]1)c1cccc([N+](=O)[O-])c1,-,-,-,-,-
CCN(CC)C(=O)Nc1ccc(Br)cc1,-,-,-,-,-
COc1ccc2cc(CN(CC3CCCO3)C(=S)Nc3ccccc3)c(=O)[nH]c2c1 (stereo not given),-,16µM,13µM,-,-
O=c1c(Cc2c(F)cccc2Cl)c(O)ccn1C1CCCCCC1,-,-,0.18µM,-,-
O=c1oc2ccccc2cc1-c1nc2c(s1)CCc1ccccc1-2,-,21µM,?,-,-
CCOc1cc(/C=C2\CCCC(C(=O)C(F)(F)F)=C2O)ccc1O,-,?,18µM,-,-
C=CCOc1ccc(C2C(C#N)=C(N)N(Nc3ccccc3)C3=C2C(=O)CCC3)cc1OC (stereo not given),-,?,23µM,-,-
Cc1ccc(S(=O)(=O)N2CCC(=O)N(C(COCc3ccc(C(F)(F)F)cc3)C(C)C)CC2)cc1 (stereo not given),-,-[9.22 µM],?,-,-
O=[N+]([O-])c1cc(Cl)c(O)c2ncccc12,-,10.3µM,?,-,-
COc1cc(CCC(=O)OCC(=O)Nc2sccc2C(N)=O)cc(OC)c1OC,-,16µM,-,-,-
CC(=O)N1CC(=O)N(Cc2ccccc2)/C(=C/c2ccccc2)C1=O,-,-,-,-,-
C=CCn1c(SCC(=O)Nc2ccc(N3CCOCC3)cc2)nnc1-c1ccco1,-,-,-,25µM,-
SMILES,a7 integrin act,SW480 rerep,MCF10A rerep,A-T KAP1 phos,Mito fusion act
Cc1ccc(C2=NN(C(=O)CCl)C(c3cccs3)C2)o1 (stereo not given),-,5.8µM,?,-,-
N=c1oc2cc(O)ccc2cc1C(=O)Nc1ccc(F)cc1,-,8.2µM,9.2µM,-,-
Nc1ncnc2c1ncn2C1C=C(CO)C(O)C1O (stereo not given),-,?,?,.,.
CCOC(=O)C1=C(C)N=c2s/c(=C\c3ccc(OCC(=O)O)cc3)c(=O)n2C1c1ccc(OC(C)C)cc1 (stereo not given),-,-,14.6µM,-,-
Cc1ccc(CNC(=O)c2cc3c(=O)n4ccccc4nc3n(CC3CCCO3)c2=N)cc1 (stereo not given),-,?,2.1µM,-,-
COc1cc(N=c2c([N+](=O)[O-])nn(-c3ccc4c(c3)OCCO4)n2O)cc(OC)c1,-,?,21µM,-,?
Cn1c(=O)[nH]c(=O)c2c1nc(N1CCCCC1)n2C/C=N/Nc1ccc(C(=O)O)cc1,-,-,-,-,-
CCOc1ccc2nc(N3C(=O)CNC3=S)sc2c1,-,?,?,-,-
CCOC(=O)/C(=C\c1cccc(O)c1)c1nc2sc(C)c(C)c2c(=O)[nH]1,-,?,2.3µM,-,-
O=[N+]([O-])c1ccc(NN=Cc2cccc3ccccc23)cc1,?,1.2µM,?,.,.
O=C(C1CCCCCC1)N1CC[C@@H](N2CCC(O)CC2)[C@H](O)C1,-,-,-,-,-
CC(C)(C)C1CCc2c(sc(NC(=O)c3cccs3)c2C(N)=O)C1 (stereo not given),-,?,5.62µM,.,-
CCOc1ccccc1-c1cc(C(=O)N/N=C/c2cccnc2)c2ccccc2n1,-,-,-,.,.
O=C(Nc1ccc(Br)c(C(F)(F)F)c1)c1ccc(C(F)(F)F)cc1,-,?,14.6µM,-,-
CC(Oc1ccccc1)C(=O)N1CCC2(CC1)CC(=O)c1ccccc1O2 (stereo not given),-,-,-,-,-
Cc1cc(C)c(S(=O)(=O)N2CCCCC2CCNC(=O)C(=O)NCc2ccco2)c(C)c1 (stereo not given),-,?,?,-,-
N#Cc1ccncc1S(=O)c1ccc(Cl)cc1 (stereo not given),?,-,-,-,-
CC(C)COc1ccc(S(=O)(=O)NNC(=O)c2cc3ccccc3o2)cc1,-,-,-,-,?
O=C(Cc1ccc2c(c1)OCCO2)c1c(O)cc(O)cc1O,-,-,-,-,-
CCOC(=O)c1[nH]c(=S)[nH]c1C,-,-,-,.,.
Cc1cccn2c(=O)c3cc(C(=O)NCCc4ccccc4)c(=N)n(Cc4ccco4)c3nc12,-,6.5µM,13µM,?,-
Clc1ccc2c(c1)C(C1=NCCN1)c1ccccc1CS2 (stereo not given),-,1.3µM,1.6µM,-,-
O=C1OC(COCC#Cc2ccccc2)CN1c1ccccc1 (stereo not given),-,.,.,.,.
CC(=O)N1CCN(Cc2nc3cc(NC(=O)Cn4nc(C)c5ccccc5c4=O)ccc3n2C)CC1,-,-,-,-,-
CC(C)(C)SCCNC(=O)CN(c1ccc(F)c(Cl)c1)S(C)(=O)=O,-[7.66 µM],-,-,-,-
Cc1cccc(S(=O)(=O)Nc2ccc(-c3cn4ccccc4n3)cc2)c1,-,-,-,-,-
CC1(C)CC2CC(C)(CN2C(=S)NC(=O)c2ccccc2Cl)C1 (stereo not given),-,-,?,-,-
